Source: PubChem BioAssay (NCATS)
Results filed as inconclusive are left out. A call without a number means that no potency is given here. Activity calls are given as the source filed them. The call rests on the fitted dose curve; in most records, active means well fitted curve in the direction sought with a large enough effect in the signal ratio, with a control signal flat (not every such curve was filed as active); inconclusive means small, poorly fitted or top-dose-only effect, or effect the other way, or a change in a side signal; inactive means no such curve, though single readings can be large or run the other way; the % refers to the signal ratio.

Biological target: Estrogen receptor (Homo sapiens) (UniProt P03372)
Sequence (P03372 whole entry, looked up): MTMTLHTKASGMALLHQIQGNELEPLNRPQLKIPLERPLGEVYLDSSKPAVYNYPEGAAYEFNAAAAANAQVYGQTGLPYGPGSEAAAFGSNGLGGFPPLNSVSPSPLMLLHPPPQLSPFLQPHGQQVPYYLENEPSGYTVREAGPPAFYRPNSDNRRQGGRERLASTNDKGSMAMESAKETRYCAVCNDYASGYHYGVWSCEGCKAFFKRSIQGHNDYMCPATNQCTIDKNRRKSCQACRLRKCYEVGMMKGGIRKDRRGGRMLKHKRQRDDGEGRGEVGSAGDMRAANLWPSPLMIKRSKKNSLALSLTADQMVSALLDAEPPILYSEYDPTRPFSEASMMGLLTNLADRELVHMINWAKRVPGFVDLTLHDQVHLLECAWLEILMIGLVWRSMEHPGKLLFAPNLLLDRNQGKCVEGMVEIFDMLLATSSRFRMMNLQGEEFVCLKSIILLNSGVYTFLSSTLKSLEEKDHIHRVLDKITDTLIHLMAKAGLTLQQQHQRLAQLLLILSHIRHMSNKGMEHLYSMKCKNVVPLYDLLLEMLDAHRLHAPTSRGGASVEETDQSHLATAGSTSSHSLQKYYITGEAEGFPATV
Assay: qHTS assay for small molecule antagonists of estrogen receptor alpha signaling (AID 588513)
Details: ER-alpha-UAS-bla HEK293, beta-lactamase ratio, antagonist mode; series mostly up to 76.9 µM
Description: NIH Chemical Genomics Center [NCGC]
U.S. Environmental Protection Agency [EPA]
National Institutes of Environmental Health Sciences [NIEHS]
National Toxicology Program [NTP]
Estrogen receptor alpha (ER-alpha) is an important member of nuclear hormone receptors. ER-alpha plays important role in breast cancer as well as in other women's health issues. The majority of breast cancers is estrogen receptor (ER) positive and depends on estrogen for growth. There is also growing concern for some of environmental chemicals which may contribute the increasing the incidence of breast cancer. Therefore, it is important to understand the effect of environmental chemicals in ER-alpha signaling pathway.
NCGC Assay Protocol Summary
Using a beta-lactamase reporter-gene under control of the ER response element, a cell-based assay [ER-alpha-UAS-bla GripTiteTM cell-Based Assay from Invitrogen] was used to measure ER-alpha signaling pathway in antagonist mode. ER-alpha-UAS-bla-GripTite HEK 293 cells were used with assay medium containing 2% charcoal/dextran treated FBS, 0.1 mM NEAA and 1 mM sodium pyruvate. Cells were cultured in this assay medium overnight in the flasks before the assay. The assay was performed in clear bottom black Greiner 1536-well plates. 17-beta-estradiol was used as a positive control in the screen. Library compounds were measured for their ability to inhibit the reporter gene activity. Compounds were screened in a titration series in 1536-well format. […] Data was normalized relative to 17-beta-estradiol control (0.5nM, 100%), and DMSO only wells (basal, 0%). Concentration-response titration points for each compound were fitted to the Hill equation yielding concentrations of half-maximal inhibition (IC50) and maximal response (efficacy) values.
qHTS protocol for ER-alpha beta-lactamase assay in antagonist mode
[Step] [Parameter] [Value] [Description]
1. Reagent; 5 uL; 5000 cells/well
2. Incubation; 37 C for 4 hrs
- Dose response, Start 38uM, 1:2 dilutions with duplicates
- Two columns with 38 and 19uM (final) concentration.
5. Agonist (Stimulator); 1uL; 17-beta-estradiol at 0.5nM (final) concentration
6. Incubation; 37 C for 18 hrs
7. Detection reagent; 1 uL of CCF4-dye
8. Incubation; RT for 2 hrs
9. Detection; Fluorescence; Envision plate reader or Acumen plate reader

| Compound | Potency |
| --- | --- |
| CCCCN(CCCC)CCCC | inactive |
| CC(C)c1cccc(C(C)C)c1 | inactive |
| CCCCOCCOCCOC(C)=O | inactive |
| C=CCCCCCCCCC=O | inactive |
| CC(C)OC(=O)c1ccccc1C(=O)OC(C)C | inactive |
| CCCCCCCCCCCCCCCCN(C)C | inactive |
| O=C1CCCC/C=C/CCCCCCCCCO1 | inactive |
| CCCCCCCOC(=O)c1ccccc1C(=O)OCCCCCCC | inactive |
| CCCC/C=C/CCCCO | inactive |
| Cc1ccc(N=Nc2c(O)ccc3ccccc23)c(C)c1 | inactive |
| CC1(C)CC(N)CC(C)(CN)C1 (stereo not given) | inactive |
| Cc1ccc(C(C)(C)C)c(O)c1 | inactive |
| Cc1ccc(Cl)cc1Cl | inactive |
| CC(C)(C)c1cccc(C(C)(C)C)c1O | inactive |
| NCCCCCCCCCCC(=O)O | inactive |
| C=CC(=O)OCC[N+](C)(C)C | inactive |
| Nc1c(N=Nc2ccc(S(=O)(=O)CCOS(=O)(=O)O)cc2)c(S(=O)(=O)O)cc2cc(S(=O)(=O)O)c(N=Nc3ccc(S(=O)(=O)CCOS(=O)(=O)O)cc3)c(O)c12 | inactive |
| CCC/C(=N\OCC)C1=C(O)CC(O)(CC(C)S(=O)(=O)CC)CC1=O (stereo not given) | inactive |
| C[Si](Cl)(Cl)c1ccccc1 | inactive |
| C=C(C)C(=O)OCCC[Si](OC)(OC)OC | inactive |

| Compound | Potency |
| --- | --- |
| CCCCCC1CCC(=O)O1 (stereo not given) | inactive |
| CCCCCCCCCCO | inactive |
| Cc1ccc(S(=O)(=O)N=C=O)cc1 | inactive |
| CC1(C)CC(NCCCCCCNC2CC(C)(C)NC(C)(C)C2)CC(C)(C)N1 | inactive |
| CCCCCCCC[Si](Cl)(Cl)Cl | inactive |
| CCCCOCCOCCOC(=O)CCCCC(=O)OCCOCCOCCCC | inactive |
| Oc1ccc2ccccc2c1N=Nc1ccccc1 | inactive |
| Fc1ccc(Br)cc1 | inactive |
| CC(C)CCCCCOC(=O)CS | inactive |
| CC(C)c1ccc(C(C)C)cc1 | inactive |
| CCCCCCCC(=O)OC | inactive |
| OCC(CO)(CO)COCC(CO)(CO)CO | inactive |
| CCCCCCCCCC(C)=O | inactive |
| Cl[Si](Cl)(c1ccccc1)c1ccccc1 | inactive |
| CC(C)(C)C1CCC(O)CC1 (stereo not given) | inactive |
| Cn1c(=O)[nH]c(=O)n(C2CCCCC2)c1=O | inactive |
| CCCCCCCCCCCCO | inactive |
| CNc1nc(=O)n(C2CCC(O)CC2)c(=O)n1C (stereo not given) | inactive |
| COC(=O)c1ccccc1S(=O)(=O)NC(=O)Nc1nc(OC(F)F)cc(OC(F)F)n1 | inactive |
| CSC(=O)c1cccc2nnsc12 | inactive |
